High-throughput results as filed in PubChem BioAssay.
eLon inh – inhibits E. coli Lon protease | P0A9M0 | hit rate 0.42% among 360,000 | purified E. coli Lon protease, fluorescence polarization | inhibition, % at 7.94 µM; in the data active means inhibition above about 13%, passing the limit was not always enough;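 further: 0% = enzyme with probe and DMSO and 100% = no enzyme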
MEX-5 binding – C. elegans MEX-5 TCR-2 RNA binding activity; Q9XUB2; MEX-5/FITC-TCR2 RNA binding, fluorescence polarization; hits give low values; activity score (negative = inhibition of binding), % at 10 µM; hit rate 0.38% among 300,000; AID 1832;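 active means inhibition past about -25% in most replicates, and total fluorescence under double the plate's negative control median, limit read from the data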;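 further: 0% = DMSO and -100% = 5 µM competing unlabeled TCR2 RNA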
MCL1-BIM inh – inhibitors of human MCL1 binding to BIM-BH3 peptide; Q07820; GST-MCL1 / FITC-Bim-BH3 fluorescence polarization; inhibition, % at 10.9 µM; hit rate 0.68% among 320,000; AID 2057;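 active means inhibition above the mean inhibition of all tested compounds plus 3 SD, set per campaign, cut at about 40% in these data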;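 further: 0% = DMSO wells and 100% = unlabeled Bim-BH3 peptide control; higher means more loss of mP so more displacement of Bim peptide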
Bcl-xL primary – Bcl-xL (human) inhibition | inhibition, % at 10.9 µM | GST-Bcl-xL / FITC-Bim BH3 peptide fluorescence polarization | Q07817 | AID 2129 | hit rate 0.7% among 320,000;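 active means inhibition above the mean of all tested compounds plus 3 SD, cutoff set per campaign, cut at about 30% in these data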;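 further: 0% = DMSO wells and 100% = unlabeled Bim-BH3 peptide competitor; inhibitors lower millipolarization by displacing the labeled peptide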
GLD-1 TGE inh – GLD-1-TGE RNA interaction inhibition (C. elegans); Q17339; purified GLD-1 + fluorescein TGE RNA, fluorescence polarization; inhibition, % at 5.96 µM; hit rate 0.44% among 320,000; AID 2280;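 active means percent inhibition above a per-plate cutoff, the plate mean of test compounds plus 3 SD, cut at about 30% in these data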;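 further: 0% = DMSO wells with GLD-1 and probe and 100% = wells lacking GLD-1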
Target sequence (Q17339 whole entry, looked up): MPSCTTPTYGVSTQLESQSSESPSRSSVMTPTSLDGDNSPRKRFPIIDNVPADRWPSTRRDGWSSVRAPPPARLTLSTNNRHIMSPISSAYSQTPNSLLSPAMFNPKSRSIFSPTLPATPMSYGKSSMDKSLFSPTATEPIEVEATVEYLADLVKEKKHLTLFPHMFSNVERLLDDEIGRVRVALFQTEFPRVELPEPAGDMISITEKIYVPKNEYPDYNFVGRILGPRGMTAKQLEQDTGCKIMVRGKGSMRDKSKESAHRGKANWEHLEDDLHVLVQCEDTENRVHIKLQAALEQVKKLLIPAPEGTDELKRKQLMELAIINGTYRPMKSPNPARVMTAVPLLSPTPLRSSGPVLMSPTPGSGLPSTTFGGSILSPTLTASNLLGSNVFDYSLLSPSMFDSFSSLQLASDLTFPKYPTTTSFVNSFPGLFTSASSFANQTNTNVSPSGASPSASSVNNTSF
BCLXL inh confirm – Bcl-xL (human) inhibition, MCL1 counter-screen confirmation. shares compounds with MCL1-BIM inh. GST-Bcl-xL / FITC-Bim BH3 peptide FP binding. inhibition, % at 10.9 µM. hit rate 54% among 1,700. AID 2166;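 active means inhibition above a cutoff equal to the mean inhibition of all tested compounds plus 3 SD, cut at about 30% in these data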;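 further: 0% = DMSO wells and 100% = unlabeled Bim BH3 control peptide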
MCL1 inh confirm – confirmation of human MCL1 and BIM-BH3 interaction inhibitors. shares compounds with MCL1-BIM inh. GST-MCL1 / FITC-Bim-BH3 fluorescence polarization. inhibition, % at 10.9 µM. hit rate 61% among 1,700;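 active means inhibition above the average of all tested compounds plus 3 SD, cut at about 40% in these data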;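 further: 0% = DMSO wells and 100% = unlabeled Bim-BH3 control peptide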
The depositor's hits bear a star; i = inactive; · = no result given; + = active, no number. Rows were chosen to be rich in hits. Some 1.4% of all compounds tested hit in one or more screens of this group.

SMILES	eLon inh	MEX-5 binding	MCL1-BIM inh	Bcl-xL primary	GLD-1 TGE inh	others
Cc1ccc(S(=O)(=O)CCC(=O)OCC(=O)Nc2cc(C)on2)cc1	-4	1	+	+	183*	BCLXL inh confirm=9;MCL1 inh confirm=-1
COc1ccc(Cc2nnc(NC(=O)Cc3cccs3)s2)cc1OC	-10	2	73*	10	-5	BCLXL inh confirm=25;MCL1 inh confirm=80*
CCCCN(C=O)c1c(CC)nc2ccc(C(=O)NCCOc3ccc(OC)cc3)cn12	4	·	·	·	·
CCN(CC)c1ncnc2c1ncn2[C@H]1CN(Cc2ccc(OC)cc2)C[C@@H](CO)O1	-9	·	·	·	·
CC(=O)NCCC(=O)Nc1cc(S(=O)(=O)N2CCOCC2)ccc1N1CCCC1	8	2	-15	-9	-4
O=[N+]([O-])c1cc(/C=N\Nc2nccs2)ccc1O	·	-100*	·	·	·
Oc1cccc(C=Nc2cccc3ccccc23)c1O	-8	-4	66*	38*	24	BCLXL inh confirm=31*;MCL1 inh confirm=52*
CC1(C)CC(=O)c2cnc(NCC3CCCO3)nc2C1 (stereo unspecified)	-2	-5	0	1	8
COc1ccccc1CN1C(=O)C(Cc2ccccc2)ON=C1c1ncccc1C (stereo unspecified)	5	·	·	·	·
COC(=O)CCCC1=CC2=CC(=O)C(C)(OC(=O)c3ccc(Cl)nc3)C(=O)C2=CO1 (stereo unspecified)	·	-35*	66*	55*	57*	BCLXL inh confirm=46*;MCL1 inh confirm=69*
Nc1nc(SCC(=O)O)[nH]c(=O)c1NC(=O)c1ccco1	-7	-3	55*	41*	28	BCLXL inh confirm=3;MCL1 inh confirm=3
CC(=O)c1c(C)oc2c1C(=O)c1ccccc1C2=O	-4	-1	-4	3	11
CNc1cncc(-c2cccnc2)n1	7	·	·	·	·
CCOC(=O)[C@]12CCC=C1N(Cc1cccc3ccccc13)C(=O)[C@H](CC(=O)NCc1ccc(OC)c(OC)c1)C2	1	·	·	·	·
Cc1ccc(F)c(S(=O)(=O)NC(=O)C2(C)CCN2C(=O)Cc2cccc3ccccc23)c1 (stereo unspecified)	-11	·	·	·	·
O=S(=O)(c1cccs1)N1CCCCC1	-12	·	·	·	·
CC1(O)C(=O)C=C2C=C(c3ccc(C#N)cc3)OC=C2C1=O (stereo unspecified)	·	1	47*	8	8	BCLXL inh confirm=13;MCL1 inh confirm=40*
Nc1cc2c(cc1[N+](=O)[O-])OCO2	-2	-2	44*	10	-1	BCLXL inh confirm=41*;MCL1 inh confirm=78*
CC(=O)Nc1ccccc1-c1ccc(C)o1	1	1	-7	1	0
O=c1c(-c2ccc([N+](=O)[O-])cc2)coc2c(O)c(O)ccc12	-3	-10	45*	26	3	BCLXL inh confirm=43*;MCL1 inh confirm=63*
O=C(CNc1cccc(Br)c1)Nc1ccc(S(=O)(=O)N2CCCCC2)cc1	2	·	·	·	·
CC1(C)C(/C=C/C=C/C=C/C=C2\N(CCCCS(=O)(=O)O)c3ccc4ccccc4c3C2(C)C)=[N+](CCCCS(=O)(=O)[O-])c2ccc3ccccc3c21	-26	·	90*	85*	0	BCLXL inh confirm=68*;MCL1 inh confirm=74*
OCC[C@@H]1C[C@H](O)[C@@H](O)[C@]2(OCc3cc(Cl)ccc32)O1	-10	·	·	·	·
Cc1cc(C)n(-c2nc3ccccc3nc2Nc2ccc3[nH]c(=O)[nH]c3c2)n1	-7	-3	54*	79*	65*	BCLXL inh confirm=43*;MCL1 inh confirm=36
N#CC(C#N)=Cc1c[nH]c(=O)c(C#N)c1Nc1ccccc1	2	-17	55*	56*	26	BCLXL inh confirm=46*;MCL1 inh confirm=56*
Oc1ccc(/C=N/n2c(COc3ccccc3)n[nH]c2=S)cc1O	-5	-11	44*	11	-10	BCLXL inh confirm=20;MCL1 inh confirm=31
COC(=O)CSc1nc(NC(C)(C)C)nc(N(C)C)n1	2	2	2	6	2
Cn1cnc(S(=O)(=O)N2CCCCC2c2cc(C(=O)NCc3ccc(Cl)c(Cl)c3)no2)c1 (stereo unspecified)	-11	·	·	·	·
Cc1ccc(N=Cc2cc(Cc3ccccc3Cl)cc([N+](=O)[O-])c2O)c(O)c1	-3	-10	47*	44*	-3	BCLXL inh confirm=7;MCL1 inh confirm=47*
